# How the values were obtained:
# [1] = molecular target: Tyrosine-protein kinase Fyn (Homo sapiens) (UniProt P06241); conditions: at 1 µM
# [2] = molecular target: Tyrosine-protein kinase HCK (Homo sapiens) (UniProt P08631); conditions: at 0.1 µM
# [3] = molecular target: Tyrosine-protein kinase HCK (Homo sapiens) (UniProt P08631); conditions: at 1 µM
# [4] = molecular target: Insulin-like growth factor 1 receptor (Homo sapiens) (UniProt P08069); conditions: at 0.1 µM
# [5] = molecular target: Insulin-like growth factor 1 receptor (Homo sapiens) (UniProt P08069); conditions: at 1 µM
# [6] = molecular target: Insulin receptor (Homo sapiens) (UniProt P06213); conditions: at 0.1 µM
# [7] = molecular target: Insulin receptor (Homo sapiens) (UniProt P06213); conditions: at 1 µM
# [8] = molecular target: Insulin receptor-related protein (Homo sapiens) (UniProt P14616); conditions: at 0.1 µM
# Chain of Insulin receptor-related protein (Homo sapiens) (P14616 27-742 limits assumed): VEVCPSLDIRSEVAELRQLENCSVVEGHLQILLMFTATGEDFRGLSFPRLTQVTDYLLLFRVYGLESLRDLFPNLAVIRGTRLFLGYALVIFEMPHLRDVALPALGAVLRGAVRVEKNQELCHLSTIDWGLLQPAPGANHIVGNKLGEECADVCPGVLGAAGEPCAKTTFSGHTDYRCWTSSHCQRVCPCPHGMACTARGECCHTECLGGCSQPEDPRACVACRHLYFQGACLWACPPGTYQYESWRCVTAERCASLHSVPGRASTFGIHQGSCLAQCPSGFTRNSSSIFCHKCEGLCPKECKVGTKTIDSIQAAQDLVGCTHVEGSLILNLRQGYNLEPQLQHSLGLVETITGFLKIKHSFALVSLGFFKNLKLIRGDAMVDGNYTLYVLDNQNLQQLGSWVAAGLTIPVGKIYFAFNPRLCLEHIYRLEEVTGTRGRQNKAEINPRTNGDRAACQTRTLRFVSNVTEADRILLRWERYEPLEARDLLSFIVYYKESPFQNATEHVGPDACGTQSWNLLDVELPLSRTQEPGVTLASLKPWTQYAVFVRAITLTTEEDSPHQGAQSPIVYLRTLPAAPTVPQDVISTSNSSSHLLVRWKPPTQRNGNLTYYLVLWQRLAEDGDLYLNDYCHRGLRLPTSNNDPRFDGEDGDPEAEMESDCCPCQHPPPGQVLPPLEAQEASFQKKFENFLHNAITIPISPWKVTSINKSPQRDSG
# Chain of Insulin receptor-related protein (Homo sapiens) (P14616 747-1297 limits assumed): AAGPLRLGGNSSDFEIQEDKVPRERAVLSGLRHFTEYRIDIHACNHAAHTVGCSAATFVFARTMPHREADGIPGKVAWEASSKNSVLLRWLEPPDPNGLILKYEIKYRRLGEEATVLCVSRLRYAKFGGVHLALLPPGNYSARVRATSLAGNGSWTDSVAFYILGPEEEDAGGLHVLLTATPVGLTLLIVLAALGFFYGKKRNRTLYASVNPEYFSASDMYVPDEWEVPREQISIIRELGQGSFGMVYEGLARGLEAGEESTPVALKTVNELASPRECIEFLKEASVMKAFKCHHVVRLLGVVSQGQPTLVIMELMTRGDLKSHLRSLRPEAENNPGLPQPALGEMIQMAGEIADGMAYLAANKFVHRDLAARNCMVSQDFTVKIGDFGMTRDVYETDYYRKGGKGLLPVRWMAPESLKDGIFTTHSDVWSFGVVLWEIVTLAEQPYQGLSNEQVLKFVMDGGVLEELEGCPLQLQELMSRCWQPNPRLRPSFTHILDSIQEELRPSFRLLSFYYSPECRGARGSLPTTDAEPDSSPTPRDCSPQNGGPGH
# [9] = molecular target: Insulin receptor-related protein (Homo sapiens) (UniProt P14616); conditions: at 1 µM
# [10] = molecular target: T1, Tyrosine-protein kinase ITK/TSK (Homo sapiens) (UniProt Q08881); conditions: at 0.1 µM
# T1 sequence (whole entry): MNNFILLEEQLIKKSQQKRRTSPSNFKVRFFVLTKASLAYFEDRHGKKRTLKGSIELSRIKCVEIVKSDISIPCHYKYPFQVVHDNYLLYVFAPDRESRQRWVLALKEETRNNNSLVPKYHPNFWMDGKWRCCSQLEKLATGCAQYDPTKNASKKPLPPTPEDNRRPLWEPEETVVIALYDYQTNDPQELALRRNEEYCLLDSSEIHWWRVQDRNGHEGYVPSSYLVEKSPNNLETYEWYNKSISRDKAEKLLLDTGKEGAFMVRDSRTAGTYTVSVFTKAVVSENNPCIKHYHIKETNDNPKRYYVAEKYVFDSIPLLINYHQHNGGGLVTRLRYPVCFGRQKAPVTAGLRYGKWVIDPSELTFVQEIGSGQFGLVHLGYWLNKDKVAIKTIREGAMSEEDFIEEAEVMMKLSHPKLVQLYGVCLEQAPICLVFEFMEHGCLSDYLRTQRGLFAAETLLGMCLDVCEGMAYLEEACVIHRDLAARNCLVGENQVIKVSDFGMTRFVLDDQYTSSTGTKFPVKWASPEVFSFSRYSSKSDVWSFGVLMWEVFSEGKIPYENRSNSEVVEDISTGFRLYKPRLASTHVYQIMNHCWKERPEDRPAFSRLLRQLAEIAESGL
# [11] = molecular target: T1, Tyrosine-protein kinase ITK/TSK (Homo sapiens); conditions: at 1 µM
# [12] = molecular target: Tyrosine-protein kinase JAK1 (Homo sapiens) (UniProt P23458); conditions: at 0.1 µM
# Chain of Tyrosine-protein kinase JAK1 (Homo sapiens) (P23458 whole entry): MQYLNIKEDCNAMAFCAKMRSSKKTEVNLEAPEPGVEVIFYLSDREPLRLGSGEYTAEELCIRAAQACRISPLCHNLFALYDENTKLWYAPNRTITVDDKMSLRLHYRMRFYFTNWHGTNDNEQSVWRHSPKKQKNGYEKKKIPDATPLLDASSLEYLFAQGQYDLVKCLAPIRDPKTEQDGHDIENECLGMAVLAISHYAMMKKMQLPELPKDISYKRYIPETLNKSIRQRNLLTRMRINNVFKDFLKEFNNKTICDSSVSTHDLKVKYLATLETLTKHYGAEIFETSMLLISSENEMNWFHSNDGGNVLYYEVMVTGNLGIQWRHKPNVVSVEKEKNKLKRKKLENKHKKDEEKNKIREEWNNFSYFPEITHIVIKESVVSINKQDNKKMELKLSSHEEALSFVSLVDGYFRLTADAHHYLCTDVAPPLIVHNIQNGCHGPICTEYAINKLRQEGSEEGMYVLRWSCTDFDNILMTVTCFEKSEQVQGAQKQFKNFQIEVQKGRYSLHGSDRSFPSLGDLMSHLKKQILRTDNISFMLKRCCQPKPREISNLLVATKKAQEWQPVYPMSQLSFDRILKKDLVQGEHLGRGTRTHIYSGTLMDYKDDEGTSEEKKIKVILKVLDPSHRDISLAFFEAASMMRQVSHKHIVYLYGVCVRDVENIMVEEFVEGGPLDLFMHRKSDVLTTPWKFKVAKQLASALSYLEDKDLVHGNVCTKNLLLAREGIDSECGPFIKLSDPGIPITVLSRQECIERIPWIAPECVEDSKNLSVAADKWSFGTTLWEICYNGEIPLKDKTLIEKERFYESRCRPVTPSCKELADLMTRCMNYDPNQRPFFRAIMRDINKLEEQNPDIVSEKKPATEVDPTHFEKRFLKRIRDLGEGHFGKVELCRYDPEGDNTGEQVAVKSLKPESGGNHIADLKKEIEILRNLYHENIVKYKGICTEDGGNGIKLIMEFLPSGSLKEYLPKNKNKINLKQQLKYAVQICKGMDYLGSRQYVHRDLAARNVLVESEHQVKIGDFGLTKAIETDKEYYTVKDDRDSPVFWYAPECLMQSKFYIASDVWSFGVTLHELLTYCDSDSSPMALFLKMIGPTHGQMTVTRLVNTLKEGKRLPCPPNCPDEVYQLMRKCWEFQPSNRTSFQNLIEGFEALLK
# [13] = molecular target: Tyrosine-protein kinase JAK1 (Homo sapiens) (UniProt P23458); conditions: at 1 µM
# [14] = molecular target: Tyrosine-protein kinase JAK2 (Homo sapiens) (UniProt O60674); conditions: at 0.1 µM
# Chain of Tyrosine-protein kinase JAK2 (Homo sapiens) (O60674 whole entry): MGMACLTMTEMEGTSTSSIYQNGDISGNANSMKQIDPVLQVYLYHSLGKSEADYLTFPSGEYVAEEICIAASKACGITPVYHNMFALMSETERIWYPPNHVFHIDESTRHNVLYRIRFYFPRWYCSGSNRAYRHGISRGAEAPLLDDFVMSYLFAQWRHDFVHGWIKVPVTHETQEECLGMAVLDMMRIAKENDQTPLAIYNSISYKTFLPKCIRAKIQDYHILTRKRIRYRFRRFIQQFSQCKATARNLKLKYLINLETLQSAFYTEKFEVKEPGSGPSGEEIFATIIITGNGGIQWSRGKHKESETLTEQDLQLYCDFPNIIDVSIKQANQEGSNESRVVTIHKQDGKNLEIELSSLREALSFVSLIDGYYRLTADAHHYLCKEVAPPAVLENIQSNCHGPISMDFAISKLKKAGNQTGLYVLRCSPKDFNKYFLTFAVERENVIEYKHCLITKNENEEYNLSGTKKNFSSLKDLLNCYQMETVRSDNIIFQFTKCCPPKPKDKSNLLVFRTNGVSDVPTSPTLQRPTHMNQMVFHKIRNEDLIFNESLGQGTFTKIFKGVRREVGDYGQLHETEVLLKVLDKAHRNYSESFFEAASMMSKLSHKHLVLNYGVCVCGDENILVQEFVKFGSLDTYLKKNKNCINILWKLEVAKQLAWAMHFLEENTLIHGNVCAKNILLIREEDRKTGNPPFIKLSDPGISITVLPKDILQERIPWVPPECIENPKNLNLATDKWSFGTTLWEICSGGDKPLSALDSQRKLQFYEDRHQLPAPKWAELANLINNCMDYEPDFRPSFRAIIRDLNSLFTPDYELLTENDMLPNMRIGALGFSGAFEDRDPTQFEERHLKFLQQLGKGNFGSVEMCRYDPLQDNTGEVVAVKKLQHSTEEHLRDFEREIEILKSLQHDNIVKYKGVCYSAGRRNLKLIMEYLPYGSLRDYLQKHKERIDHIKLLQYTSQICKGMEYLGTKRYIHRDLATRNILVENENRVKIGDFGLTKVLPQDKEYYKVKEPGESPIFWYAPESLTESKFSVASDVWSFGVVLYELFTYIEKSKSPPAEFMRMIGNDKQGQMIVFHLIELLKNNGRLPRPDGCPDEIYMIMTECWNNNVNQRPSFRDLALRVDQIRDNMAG
# [15] = molecular target: Tyrosine-protein kinase JAK2 (Homo sapiens) (UniProt O60674); conditions: at 1 µM
# [16] = molecular target: T2, Tyrosine-protein kinase JAK3 (Homo sapiens) (UniProt P52333); conditions: at 0.1 µM
# T2 sequence (whole entry): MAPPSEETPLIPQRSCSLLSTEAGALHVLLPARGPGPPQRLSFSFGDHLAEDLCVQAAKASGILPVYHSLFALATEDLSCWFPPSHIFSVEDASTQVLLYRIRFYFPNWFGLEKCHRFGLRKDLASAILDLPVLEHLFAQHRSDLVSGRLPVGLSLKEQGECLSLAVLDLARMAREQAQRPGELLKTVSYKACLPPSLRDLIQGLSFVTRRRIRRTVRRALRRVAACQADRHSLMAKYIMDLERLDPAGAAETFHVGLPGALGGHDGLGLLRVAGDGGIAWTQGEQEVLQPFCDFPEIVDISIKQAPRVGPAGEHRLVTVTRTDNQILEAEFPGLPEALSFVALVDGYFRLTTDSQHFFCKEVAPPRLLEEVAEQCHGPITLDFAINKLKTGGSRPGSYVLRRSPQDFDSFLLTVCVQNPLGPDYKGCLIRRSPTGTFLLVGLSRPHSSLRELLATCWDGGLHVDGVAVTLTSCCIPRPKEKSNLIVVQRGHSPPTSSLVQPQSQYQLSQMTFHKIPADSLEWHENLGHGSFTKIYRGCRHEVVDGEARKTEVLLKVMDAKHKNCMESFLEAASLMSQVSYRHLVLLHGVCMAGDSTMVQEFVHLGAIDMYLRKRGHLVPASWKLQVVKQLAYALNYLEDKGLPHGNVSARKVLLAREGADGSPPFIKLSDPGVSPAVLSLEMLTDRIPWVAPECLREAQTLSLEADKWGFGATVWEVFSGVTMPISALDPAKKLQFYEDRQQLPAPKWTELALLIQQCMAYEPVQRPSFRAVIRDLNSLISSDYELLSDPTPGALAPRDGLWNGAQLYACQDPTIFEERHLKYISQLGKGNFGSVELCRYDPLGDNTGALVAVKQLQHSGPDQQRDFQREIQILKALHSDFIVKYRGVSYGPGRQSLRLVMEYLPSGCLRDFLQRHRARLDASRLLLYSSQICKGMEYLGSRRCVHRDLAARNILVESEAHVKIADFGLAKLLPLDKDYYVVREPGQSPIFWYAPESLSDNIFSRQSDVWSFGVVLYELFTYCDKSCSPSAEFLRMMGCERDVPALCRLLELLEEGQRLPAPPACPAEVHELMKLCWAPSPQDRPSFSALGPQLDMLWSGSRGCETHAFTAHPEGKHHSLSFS
# [17] = molecular target: T2, Tyrosine-protein kinase JAK3 (Homo sapiens); conditions: at 1 µM
# [18] = molecular target: Vascular endothelial growth factor receptor 2 (Homo sapiens) (UniProt P35968); conditions: at 0.1 µM
# [19] = molecular target: Vascular endothelial growth factor receptor 2 (Homo sapiens) (UniProt P35968); conditions: at 1 µM
# [20] = molecular target: Mast/stem cell growth factor receptor Kit (Homo sapiens) (UniProt P10721); conditions: at 0.1 µM;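 further: values are mean inhibition of KIT, from the GSK PKIS dataset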
# Chain of Mast/stem cell growth factor receptor Kit (Homo sapiens) (P10721 whole entry): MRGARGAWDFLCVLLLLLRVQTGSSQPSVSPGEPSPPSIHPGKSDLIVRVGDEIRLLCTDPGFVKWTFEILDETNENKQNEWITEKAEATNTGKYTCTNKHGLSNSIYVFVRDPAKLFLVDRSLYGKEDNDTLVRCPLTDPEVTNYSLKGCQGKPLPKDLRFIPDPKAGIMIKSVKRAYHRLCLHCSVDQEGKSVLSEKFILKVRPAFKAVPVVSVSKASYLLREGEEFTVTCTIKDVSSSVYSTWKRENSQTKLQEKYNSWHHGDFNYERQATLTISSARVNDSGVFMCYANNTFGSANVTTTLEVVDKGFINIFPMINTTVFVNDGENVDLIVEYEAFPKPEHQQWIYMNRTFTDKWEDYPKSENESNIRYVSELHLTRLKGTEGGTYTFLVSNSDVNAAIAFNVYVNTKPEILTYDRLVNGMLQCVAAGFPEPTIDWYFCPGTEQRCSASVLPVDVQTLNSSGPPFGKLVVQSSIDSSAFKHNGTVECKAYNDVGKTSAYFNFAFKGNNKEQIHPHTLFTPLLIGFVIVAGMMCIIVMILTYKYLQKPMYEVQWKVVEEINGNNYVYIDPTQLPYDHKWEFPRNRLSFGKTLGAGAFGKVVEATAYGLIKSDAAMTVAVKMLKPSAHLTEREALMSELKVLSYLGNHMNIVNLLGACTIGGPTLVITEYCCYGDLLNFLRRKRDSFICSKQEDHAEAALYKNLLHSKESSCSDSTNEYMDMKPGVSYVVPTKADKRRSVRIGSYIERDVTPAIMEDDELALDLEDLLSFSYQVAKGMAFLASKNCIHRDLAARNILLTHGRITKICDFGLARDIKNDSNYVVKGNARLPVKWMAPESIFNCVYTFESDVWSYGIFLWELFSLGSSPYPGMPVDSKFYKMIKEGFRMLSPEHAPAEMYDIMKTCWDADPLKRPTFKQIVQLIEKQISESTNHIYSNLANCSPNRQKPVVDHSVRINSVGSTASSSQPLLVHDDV
# Chain of Tyrosine-protein kinase Fyn (Homo sapiens) (P06241 2-537 limits assumed): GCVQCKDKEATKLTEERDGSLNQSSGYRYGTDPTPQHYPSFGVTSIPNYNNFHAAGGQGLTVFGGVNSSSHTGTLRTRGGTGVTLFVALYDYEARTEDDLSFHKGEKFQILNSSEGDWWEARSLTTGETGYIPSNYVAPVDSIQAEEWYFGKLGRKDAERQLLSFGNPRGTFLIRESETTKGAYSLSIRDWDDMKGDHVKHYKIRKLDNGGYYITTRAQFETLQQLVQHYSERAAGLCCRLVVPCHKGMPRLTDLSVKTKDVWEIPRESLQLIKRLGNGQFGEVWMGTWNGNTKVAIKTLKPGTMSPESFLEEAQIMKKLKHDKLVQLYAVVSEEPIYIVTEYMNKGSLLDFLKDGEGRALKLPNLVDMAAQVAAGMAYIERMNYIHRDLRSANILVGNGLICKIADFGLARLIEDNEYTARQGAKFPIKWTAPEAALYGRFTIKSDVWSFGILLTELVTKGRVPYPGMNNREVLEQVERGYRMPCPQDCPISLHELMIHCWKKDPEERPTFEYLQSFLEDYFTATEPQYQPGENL
SMILES,inhibition [1],inhibition [2],inhibition [3],inhibition [4],inhibition [5],inhibition [6],inhibition [7],inhibition [8],inhibition [9],inhibition [10],inhibition [11],inhibition [12],inhibition [13],inhibition [14],inhibition [15],inhibition [16],inhibition [17],inhibition [18],inhibition [19],inhibition [20]
COc1cc2ncn(-c3cc(OCc4ccccc4C(F)(F)F)c(C(=O)N(C)C)s3)c2cc1OC,8.11%,2.13%,10.1%,1.61%,-0.15%,2.79%,1.7%,-2.24%,-0.76%,0.81%,1.76%,-1.58%,8.12%,0.32%,-0.19%,-0.48%,14.7%,6.67%,27.5%,0.26%
FC(F)(F)c1cccc(-c2nn3ncccc3c2-c2ccnc(Nc3ccc4c(c3)OCCO4)n2)c1,48.1%,5.43%,31.2%,-0.53%,1.37%,-1.37%,3.05%,0.31%,1.27%,0.97%,2.97%,-1.29%,-0.53%,0.96%,1.37%,-0.61%,0.66%,12.6%,49.6%,2.36%
COc1ccc(CNC(=O)c2ccc(-c3cc(-c4nnc(C)o4)ccc3C)cc2)cc1,2.79%,5.56%,4.62%,-2.65%,0.47%,0.9%,0.55%,0.27%,0.52%,2.25%,2.72%,7.51%,19.9%,1.15%,1.48%,1.7%,3%,5.17%,9.11%,2.42%
Cc1cccc2c1NC(=O)/C2=N\Nc1ccc(S(N)(=O)=O)cc1,1.92%,4.11%,6.57%,1.39%,2.37%,2.44%,2.27%,6.42%,0.05%,1.75%,2.45%,3.68%,0.61%,2.04%,4%,0%,4.14%,1.56%,1.84%,8.83%
N#Cc1c(NC(=O)c2ccc(F)cc2)sc2c1CCCC2,3.42%,1.68%,3.88%,0.23%,-0.52%,3.54%,2.79%,-2.15%,-0.16%,0.64%,0.63%,1.63%,6.11%,-0.41%,0.9%,0.53%,2.52%,4.31%,6.96%,6.24%
Cc1cccc(Nc2ncc(-c3ccccc3)o2)c1,8.62%,4.6%,10.2%,4.44%,1.6%,3.27%,2.89%,2.57%,1.2%,2.38%,3.08%,2.19%,0.42%,2%,2.63%,-0.81%,-0.44%,4.96%,21.3%,38.5%
COc1cc(/C=N/Nc2ncnc3[nH]ncc23)ccc1O,41.2%,11.1%,54.2%,3.46%,12.5%,5.52%,15.3%,3.28%,3.65%,1.29%,7.65%,8.12%,9.29%,1.72%,4.07%,-1.64%,2.59%,10.3%,45.6%,11.4%
c1ccc(COc2ccc(Nc3ncnc4ccc(-c5ccco5)cc34)cc2)cc1,3.93%,1.03%,1.93%,-0.83%,-0.77%,0.94%,0.94%,0.38%,0.28%,-0.91%,0.76%,4%,2.21%,0.1%,-0.74%,-2.56%,-0.1%,0.23%,-0.38%,0.2%
CC1=C(C(=O)Nc2cc(Cl)c3[nH]ncc3c2)C(c2ccc(C(F)(F)F)cc2)CC(=O)N1 (stereo not given),4.45%,4.68%,6.23%,2.66%,2.67%,5.06%,6.02%,0.76%,1.79%,1.11%,2.35%,9.58%,51.5%,2.99%,29.2%,2.49%,42.3%,4.67%,6.91%,4.2%
CCCN(CCS(C)(=O)=O)Cc1ccc(-c2ccc3ncnc(Nc4ccc(OCc5cccc(F)c5)c(Cl)c4)c3c2)o1,2.14%,4.4%,8.65%,0.58%,1.93%,5.38%,5.24%,0.9%,1.54%,0.49%,1.15%,-0.11%,4.59%,0.69%,3.22%,0.2%,2.79%,4.89%,8.91%,2.87%
